# In PubChem BioAssay (NCATS):
# Records with an inconclusive call do not appear. Active and inactive are the calls of the source. The call rests on the fitted dose curve; in most records, active means well fitted cell-killing curve with a large enough effect; inconclusive means small, poorly fitted or top-dose-only effect, or effect the other way; inactive means no such curve, though single readings can be large or run the other way.
# Assay: Quantitative High-Throughput drug screen in 47 multiple myeloma cell lines against the NCATS MIPE library collection: KMS20_JCRB cell viability assay (AID 1918973); further: nearly all actives have a fitted effect of over 45% in size
# Conditions: CellTiter-Glo ATP, 48 h; series mostly up to 45.8 µM
# From the text: PI: Beverly A. Mock Ph.D.
# Laboratory of Cancer Biology and Genetics,
# Center for Cancer Research, National Cancer Institute,
# National Institute of Health, Bethesda, Maryland
# Drug resistance and disease progression are common in multiple myeloma (MM) patients, underscoring the need for new therapeutic combinations. […] We hypothesized that effective combinations would reduce MYC expression and enhance p16 activity. […] These preclinical data identify potentially useful drug combinations for evaluation in drug-resistant MM and reveal potential mechanisms of combined drug sensitivity.
# Described herein is the primary MIPE qHTS used to cherrypick compounds. Validated compounds were then further tested for potential synergistic activiy.
# [1] Peat TJ, Gaikwad SM, Dubois W, Gyabaah-Kessie N, Zhang S, Gorjifard S, Phyo Z, Andres M, Hughitt VK, Simpson RM, Miller MA, Girvin AT, Taylor A, Williams D, D'Antonio N, Zhang Y, Rajagopalan A, Flietner E, Wilson K, Zhang X, Shinn P, Klumpp-Thomas C, McKnight C, Itkin Z, Chen L, Kazandijian D, Zhang J, Michalowski AM, Simmons JK, Keats J, Thomas CJ, Mock BA. Drug combinations identified by high-throughput screening promote cell cycle transition and upregulate Smad pathways in myeloma. Cancer Lett. 2023 Aug 1;568:216284. doi: 10.1016/j.canlet.2023.216284. Epub 2023 Jun 24. PMID: 37356470; PMCID: PMC10408729.
# SEQUENCE No. (e.g., 1, 2, 3, etc.); […] (e.g., Cells, Incubation, Reagent, etc.); VALUE and DESCRIPTION.
# 1; Cells; 5 uL; white, solid bottom 1536-well Greiner assay plate.
# 2; Compounds; 23 nL; Kalypsis pin tool (Wako USA) equipped with a 1536-well pin head to transfer to the assay plates.
# 3; Incubation; 48 hours; 37C incubation.
# 4; Reagent;5uL; CellTiter Glo (Promega).
# 5; Detector; 425V; Luminescence; Viewlux PerkinElmer.
# NOTES (numbers refer to Sequence numbers above)
# 1. The cell-based screening methods employed in this study were like those previously published. Briefly, the corresponding myeloma cell lines were screened in 1,536-well plates with 500 cells, 5-uL per well for inhibition of cell viability (assessed by measuring ATP levels with CellTiterGlo).
# 2. NCATS MIPE 4.0 library of approved and investigational drugs were added using the Kalypsis pin tool. Wells treated with DMSO only for 100% viability and media only wells for 0% viability were used as controls.
# 3. The assay plates were covered and incubated for 48 hours in a 37C, 5% CO2 incubator with controlled humidity.
# 4. After 48 hours, CellTilter-GloTM luminescent substrate mix (Promega) reagent was added to the assay plate and plates we incubated for 5 min at room temperature.
# 5. Signal was measured as median relative luminescence units on a ViewLux (PerkinElmer) multiplate reader.
# [1] Heske CM, Davis MI, Baumgart JT, Wilson K, Gormally MV, Chen L, Zhang X, Ceribelli M, Duveau DY, Guha R, Ferrer M, Arnaldez FI, Ji J, Tran HL, Zhang Y, Mendoza A, Helman LJ, Thomas CJ. Matrix Screen Identifies Synergistic Combination of PARP Inhibitors and Nicotinamide Phosphoribosyltransferase (NAMPT) Inhibitors in Ewing Sarcoma. Clin Cancer Res. 2017 Dec 1;23(23):7301-7311. doi: 10.1158/1078-0432.CCR-17-1121. Epub 2017 Sep 12. PMID: 28899971; PMCID: PMC6636827.
# Potency means the concentration at half of the fitted maximal effect.
row,SMILES,Potency
1,COc1cc(O)c2c(c1)C(=O)c1cc(C)cc(O)c1C2=O,inactive
2,CC(C)=CC[C@@H](O)C1=CC(=O)c2c(O)ccc(O)c2C1=O,14.8 µM (active)
3,CC1(C)CCC2=C(O1)c1ccccc1C(=O)C2=O,18.7 µM (active)
4,Cn1c(N2CCCCS2(=O)=O)nc(C(=O)NCc2ccc(F)cc2)c(O)c1=O,inactive
5,COCCOC(=O)C1=C(C)NC2=C(C(=O)CC(c3ccccc3OC)C2)C1c1cccc(O)c1 (stereo not given),4.18 µM (active)
6,c1ccc2c(Cc3c[nH]c4ccccc34)c[nH]c2c1,2.96 µM (active)
7,CC(=O)Nc1ccc([C@H](C)C(=O)Nc2ncc(C(C)C)s2)cc1,3.32 µM (active)
8,NC(=O)c1ccc2nc(-c3ccc(Oc4ccc(Cl)cc4)cc3)[nH]c2c1,5.26 µM (active)
9,Cc1ccc(Nc2cc(-c3cccc(N4C(=O)c5ccccc5C4=O)c3)ncn2)cc1NS(C)(=O)=O,26.4 µM (active)
10,Cc1[nH]c(C=C2C(=O)Nc3ccc(S(=O)(=O)Cc4c(Cl)cccc4Cl)cc32)c(C)c1C(=O)N1CCC[C@H]1CN1CCCC1,0.743 µM (active)
11,CNC1CCC(N(Cc2cccc(-c3ccncc3)c2)C(=O)c2sc3c(F)ccc(F)c3c2Cl)CC1 (stereo not given),1.48 µM (active)
12,C=C1C(=O)[C@@]23C(CC[C@@H]1[C@H]2O)[C@@]12CO[C@]3(O)[C@@H](O)[C@@H]1C(C)(C)CC[C@@H]2O (stereo not given in full),2.35 µM (active)
13,CCc1ccc(OCc2ccccc2C(=O)Nc2ccc3nc(C)cc(N)c3c2)cc1,0.59 µM (active)
14,CC(C)n1nc(-c2ccc3oc(N)nc3c2)c2c(N)ncnc21,0.0418 µM (active)
15,CC=CC(=O)N(CC)c1ccccc1C,inactive
16,CCNc1cc(NC2CCC(O)CC2)nc(Nc2ccc3c(ccn3Cc3ccccc3)c2)n1 (stereo not given),37.2 µM (active)
17,C[N+]1(C)[C@@H]2CC(OC(=O)[C@H](CO)c3ccccc3)C[C@H]1[C@H]1O[C@@H]12 (stereo not given in full),inactive
18,Nc1ncnc2c1ncn2[C@@H]1O[C@H](CO)C[C@@H]1O,inactive
19,CC(C(=O)O)c1ccc(-c2ccccc2)c(F)c1 (stereo not given),4.69 µM (active)
20,O=C(O)CCC1CCC(c2cc(F)ccc2F)(S(=O)(=O)c2ccc(Cl)cc2)CC1 (stereo not given),5.26 µM (active)

row,SMILES,Potency
1,CO[C@H]1C[C@@H]2CC[C@@H](C)[C@@](O)(O2)C(=O)C(=O)N2CCCC[C@@H]2C(=O)O[C@H]([C@H](C)C[C@@H]2CC[C@H](OC(=O)C(C)(CO)CO)[C@H](OC)C2)CC(=O)[C@H](C)C=C(C)[C@@H](O)[C@@H](OC)C(=O)[C@H](C)C[C@H](C)C=CC=CC=C1C,11.8 µM (active)
2,COc1cc2ncnc(-n3nc(-c4ccccn4)nc3N)c2cc1OC,6.62 µM (active)
3,CO[C@H]1C(=O)[C@]2(C)[C@@H](OC)C[C@H]3OC[C@@]3(OC(C)=O)[C@H]2[C@H](OC(=O)c2ccccc2)[C@]2(O)C[C@H](OC(=O)[C@H](O)[C@@H](NC(=O)OC(C)(C)C)c3ccccc3)C(C)=C1C2(C)C,inactive
4,COc1ccc(C2Sc3ccccc3N(CCN(C)C)C(=O)C2OC(C)=O)cc1 (stereo not given),inactive
5,Nc1ncnc2c1nc(Cl)n2[C@@H]1O[C@H](CO)[C@@H](O)[C@@H]1O,4.69 µM (active)
6,CN1CCN(CCOc2cc(OC3CCOCC3)c3c(Nc4c(Cl)ccc5c4OCO5)ncnc3c2)CC1,8.33 µM (active)
7,N#Cc1ccc(NC(=O)Nc2ccccc2Br)c2n[nH]nc12,inactive
8,CC(C)(C)NC(=O)Nc1cccc(Nc2ncc(F)c(NC(C)(C)CO)n2)c1,inactive
9,Cc1ccn(-c2ccc(-c3ncco3)cc2)c(=O)c1-c1ccc2nc(N)ncc2c1,8.33 µM (active)
10,CN(C[C@@H]1COCCO1)S(=O)(=O)Nc1ccc2ccc3ncc(-c4cnn(C)c4)cc3c(=O)c2c1,1.18 µM (active)
11,Cc1ccc(C(C)(O)c2nc3ccccc3s2)c(C)c1 (stereo not given),inactive
12,CC(=Cc1ccccc1)C=C1SC(=S)N(CC(=O)O)C1=O,inactive
13,CC(C)n1cnc2c(NCCCCCCNC(=O)OC(C)(C)C)nc(NCCO)nc21,1.05 µM (active)
14,O=C1c2ccccc2-[n+]2ccc3c([nH]c4ccccc43)c21,1.05 µM (active)
15,COc1ccc(-c2cc(=O)c3c(O)cc(O)cc3o2)cc1O,4.18 µM (active)
16,CC[C@@]1(O)C[C@H](O[C@H]2C[C@H](N(C)C)[C@H](O[C@H]3C[C@H](O)[C@H](O[C@H]4CCC(=O)[C@H](C)O4)[C@H](C)O3)[C@H](C)O2)c2c(cc3c(c2O)C(=O)c2c(O)cccc2C3=O)[C@@H]1C(=O)OC,0.0743 µM (active)
17,O=C(O)c1ccc(-c2cc3cccnc3c(-c3ccc4nonc4c3)n2)cc1,11.8 µM (active)
18,O=C(NCc1ccccc1)c1csc(Nc2ccncn2)n1,14.8 µM (active)
19,Clc1ccc(C(c2ccc(Cl)cc2)n2cc[n+](CC(OCc3ccc(Cl)cc3Cl)c3ccc(Cl)cc3Cl)c2)cc1 (stereo not given),8.33 µM (active)
20,CO[C@H]1C[C@@H]2CC[C@@H](C)[C@@](O)(O2)C(=O)C(=O)N2CCCC[C@@H]2C(=O)O[C@H]([C@H](C)C[C@@H]2CC[C@H](OCCO)[C@H](OC)C2)CC(=O)[C@H](C)C=C(C)[C@@H](O)[C@@H](OC)C(=O)[C@H](C)C[C@H](C)C=CC=CC=C1C,3.72 µM (active)
